An excerpt weighted towards active compounds, which were near 21% of everything screened.
DT40 TDP1 no CPT = qHTS for Inhibitors of human tyrosyl-DNA phosphodiesterase 1 (TDP1): qHTS in cells in absence of CPT. DT40 Tdp1-/- hTDP1 cells, no CPT, ATP luminescence, 48 h. Potency, µM (doses to about 46.2 µM), for inactives: at the top dose activity change, negative = growth inhibition, most hits filed as inhibitors. actives 15% (n = 420,000). AID 686978, 2013; also: potency is read from the fitted curve at half-maximal effect; nearly all actives have a fitted effect of over 55% in size
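Chicken DT40 Tdp1-/- cells complemented with human TDP1, screened without camptothecin (DMSO vehicle only), 400 cells/well. Compounds pin-transferred, cells incubated at 37 °C for at least 48 hr. Growth read as ATP-dependent luminescence (CellTiter-Glo, 30 min at RT).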
VP16 counter = counter-screen for ROR gamma inhibitors: Gal4-VP16 reporter; Potency, µM (doses to about 53.6 µM), for the others: at the highest dose activity, negative = inhibition, actives largely listed as inhibitors; Drosophila S2 Gal4-VP16 UAS-luciferase, luminescence, 20 h; actives 3.5% (n = 310,000);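 also: Gal4-VP16 expression switched on by copper sulfate through the metallothionein promoter; potency is read from the fitted curve at half-maximal effect; nearly all actives have a fitted effect of over 50% in size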
ELG1 repair inh = blocks ELG1-dependent DNA repair in HEK293T cells. HEK293T ELG1-luciferase reporter, luminescence, 16 h; DNA damage induced by 5-fluorouridine. Potency, µM (titrated, usually from 46.1 µM), without a hit: at the top dose activity change, negative = inhibition, actives largely listed as inhibitors. actives 2.3% (n = 330,000). AID 504467; also: potency is read from the fitted curve at half-maximal effect; nearly all actives have a fitted effect of over 55% in size
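In this reporter screen, reduction of luminescence relative to DMSO vehicle indicated activity. Compounds and 5-fluorouridine were added together to 2,000 cells per well, incubated for 16 hr at 37 °C, then developed with ONE-Glo.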
RORgamma inh = ROR gamma (mouse) transcription inhibition. Potency, µM (titrated, usually from 53.6 µM), without a hit: at the top dose activity change, negative = inhibition, most hits filed as inhibitors. actives 5.4% (n = 310,000). Drosophila S2 Gal4-RORgamma UAS-luciferase reporter, 20 h. P51450; also: potency is read from the fitted curve at half-maximal effect; nearly all actives have a fitted effect of over 60% in size
Target sequence (P51450 whole entry, looked up, the tested form may be a part): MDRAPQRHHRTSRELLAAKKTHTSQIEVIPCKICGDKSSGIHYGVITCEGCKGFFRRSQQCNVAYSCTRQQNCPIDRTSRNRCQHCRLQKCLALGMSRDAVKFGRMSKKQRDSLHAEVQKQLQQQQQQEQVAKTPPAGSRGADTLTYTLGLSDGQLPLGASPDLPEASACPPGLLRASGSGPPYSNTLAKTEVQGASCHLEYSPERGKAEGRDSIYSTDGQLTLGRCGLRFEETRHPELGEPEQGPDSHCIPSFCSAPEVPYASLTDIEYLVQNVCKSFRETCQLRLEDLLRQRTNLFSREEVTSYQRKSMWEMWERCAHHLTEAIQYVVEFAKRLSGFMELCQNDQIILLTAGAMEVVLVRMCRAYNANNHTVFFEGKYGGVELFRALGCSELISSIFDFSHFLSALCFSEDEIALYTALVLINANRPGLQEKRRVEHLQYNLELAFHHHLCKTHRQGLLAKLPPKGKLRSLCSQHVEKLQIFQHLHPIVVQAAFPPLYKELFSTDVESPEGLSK
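Drosophila Schneider cells stably carrying a metallothionein-driven Gal4 DBD–ROR gamma fusion and a UAS-Photinus luciferase reporter were exposed to compound for 1 hr, then induced with copper sulfate (700 uM final) for 20 hr at ambient temperature before luminescence reading.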
IL-1B inflam inh = inflammasome signaling inhibition, IL-1 beta readout. THP-1 LPS/ATP IL-1B secretion, AlphaLISA, 16 h; hits give low values. actives 4.7% (n = 360,000). activity change, % at 57.5 µM; in the data active = activity change below about -50%; inconclusive = mostly about -30% to -49%
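Secreted IL-1B measured by AlphaLISA bead assay after 16 h compound exposure of THP-1 cells; compounds (final up to 57.5 uM) added 1 h before LPS (250 ng/mL) and ATP (1.25 mM) stimulation; lower signal means less secretion.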
DT40 TDP1 CPT = DT40-hTDP1 cell growth loss with CPT. AID 686979. actives 12% (n = 420,000). chicken DT40 Tdp1-/-;hTDP1 cells + 20 nM CPT, ATP luminescence, 48 h. Potency, µM (top dose mostly 46.2 µM), without a hit: at the top dose activity change, negative = growth inhibition, actives largely listed as inhibitors; also: potency is read from the fitted curve at half-maximal effect; nearly all actives have a fitted effect of over 55% in size
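Cell growth measured by CellTiter-Glo luminescence after a minimum 48 h, 37 C compound exposure with 20 nM CPT in Tdp1-knockout DT40 cells stably expressing hTDP1, seeded 400/well; qHTS titration format.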
* = called active by the depositor; ? = inconclusive; . = not tested or not shown; [ ] = dose if it differs, or a comment. Unless noted, calls follow the shape of the dose curve; as a rule, active = well fitted curve in the direction sought with a large enough effect; inconclusive = small, poorly fitted or top-dose-only effect, or another doubt; inactive = no such curve, though single readings can be large; an effect the other way counts as inactive or inconclusive. % is scaled to controls: 0 for no effect and ±100 for the full control effect.

SMILES	DT40 TDP1 no CPT	VP16 counter	ELG1 repair inh	RORgamma inh	IL-1B inflam inh	DT40 TDP1 CPT
CC(=O)Nc1ccc(NC(=O)c2ccc(NS(=O)(=O)c3cc(C(C)(C)C)ccc3C)cc2)cc1	-28.3%	0.9%	-10.5%	-1.0%	17.4	-9.1%
COC(=O)c1ccccc1NC(=O)c1nc(S(=O)(=O)Cc2cccc(C)c2)ncc1Cl	2.59µM*	.	.	.	.	2.91µM*
O=C(O)CN1C(=O)C2(OCCCO2)c2ccccc21	5.3%	3.0%	7.9%	-14.2%	5.2	2.0%
Cc1ccc(C2CC(=O)Nc3c2c(C)nn3-c2nc(C)cc(C)n2)c(C)c1 (stereo not drawn)	-24.7%	.	.	.	.	-14.5%
CSc1cccc(NC(=O)Cn2c3ncccc3c(=O)n2-c2ccc(C)cc2)c1	16.4µM*	.	.	.	.	?
CCCCc1ccc(NC(=O)c2cc(-c3ccc(C)c(F)c3)on2)cc1	-8.1%	.	.	.	.	-3.0%
COc1ccc(C(=O)CN(CCC(=O)O)S(=O)(=O)c2ccc([N+](=O)[O-])cc2)cc1	3.0%	.	3.5%	.	40.8	12.8%
CCCCOc1ccc(C(=O)Nc2cccc(-n3cnnn3)c2)cc1OC	-26.4%	2.2%	2.2%	19.4%	15.2	-32.4%
Cc1cc(C)n(-c2nc(NCCN(C)C)c3c4c(sc3n2)CCCC4)n1	6.51µM*	-13.5%	?	-16.8%	-98.4*	8.2µM*
Cc1cc(C(=O)C(=O)N(C)C)c(C)n1-c1ccc(Cl)c(Cl)c1	20.6µM*	2.1%	?	11.7%	6.0	?
CCc1[nH]nc(C(=O)N2CCCC(C(=O)c3cccc(OC(C)C)c3)C2)c1C (stereo not drawn)	16.4µM*	0.0%	11.6%	?	?	?
Cn1c(=O)cc(OCC(=O)NCCCN2CCN(c3ccccc3F)CC2)c2ccccc21	?	-0.1%	?	-3.3%	-6.0	?
COc1cc2c(cc1OC)C1O[C@](CCCCN3C(=O)c4ccccc4C3=O)(C2)Oc2cc(C)n(Cc3ccccc3)c(=O)c21	.	?	.	-23.0%[10 µM]	.	.
COC(=O)c1scc(-c2ccc(C)cc2)c1S(=O)(=O)N1CCN(c2cccc(OC)c2)CC1	5.8µM*	.	.	.	.	9.2µM*
COc1ccc(C(=O)Nc2ccc(N3CCN(C)CC3)cc2)cc1[N+](=O)[O-]	-1.2%	3.1%	-0.5%	0.6%	-6.9	2.2%
Cc1ccc(CN2CCCn3nc(C(=O)NC(C)C)cc3C2=O)cc1	-21.9%	.	.	.	.	-10.6%
CCOC(=O)c1ccc2ncc(C(=O)OCC)c(NCCN3CCOCC3)c2c1	?	.	?	.	-7.9	?
CCc1ccc(/C=C2\SC(=S)N(CCCC(=O)NCCCN3CCOCC3)C2=O)cc1	?	.	.	.	-56.7*	20.6µM*
Cc1onc(-c2ccccc2Cl)c1C(=O)N(Cc1nc(-c2ccccc2)no1)C1CCCCC1	18.4µM*	3.4%	?	-0.5%	6.6	?
COc1cccc(-c2csc(NC(=O)C3CC3)n2)c1	6.51µM*	19.6%	?	?	10.0	5.17µM*
O=C(OC1CC2CC1[C@H]1CCCCN1C2=O)N1CCCCC1 (stereo partly drawn)	-14.1%	.	.	.	21.6	0.0%
CCOc1ccc(NCc2nc3ccccc3n2CCOc2ccccc2)cc1	?	?	?	?	-95.5*	?
COc1cc(N2Cc3ccccc3C2)ccc1C=O	?	0.398µM*	?	0.355µM*	12.7	19.0%
O=C(O)c1cc2c(ncc3c(=O)n(-c4ccccc4)[nH]c32)s1	-3.6%	.	.	.	8.6	?
COc1ccc(C)cc1NC(=O)CSc1nc(=O)n(CCCN2CCOCC2)c2c1CCCC2	?	.	-11.1%	.	-17.2	?
SMILES	DT40 TDP1 no CPT	VP16 counter	ELG1 repair inh	RORgamma inh	IL-1B inflam inh	DT40 TDP1 CPT
Cc1cc(Cl)ccc1NC(=S)Nc1cccnc1	-13.7%	?	18.1%	12.6µM*	-20.7	-27.1%
CC(NC(=O)c1ccco1)c1nnc2n1CCN(Cc1cccc(Cl)c1)CC2 (stereo not drawn)	-11.8%	.	.	.	.	1.1%[9.04 µM]
COc1cc(C(=O)N/N=C(\Cc2ncc[nH]2)c2ccccc2)cc(OC)c1OC	5.17µM*	-6.5%	?	?	69.4	2.06µM*
CCOc1ccc(NS(=O)(=O)c2ccc3c(c2)N(C(C)=O)CCS3)cc1	?	?	1.2%	?	0.0	?
CCCn1c(C)nc2c(NC(C)CCCN(CC)CC)nc(C)nc21 (stereo not drawn)	.	5.6%	.	-24.0%	.	.
O=C(/C=C/c1ccccc1)OCCN1C(=O)c2ccccc2C1=O	-3.7%	4.1%	-3.3%	16.6%	2.3	0.4%
O=C(Nc1ccc(F)cc1F)c1ccc2c(O)c(S(=O)(=O)c3ccc(Cl)cc3)c(=O)[nH]c2c1	-3.2%	.	.	.	.	8.4%
Cn1nc(C(=O)NCCCN2CCCCC2)c2c1-c1ccccc1SC2	?	-3.1%	21.7%	-0.7%	-9.4	?
Cc1ccccc1OCC(=O)Nc1ccccc1C(=O)NC1CC1	20.6µM*	.	5.17µM*	.	-5.3	?
Cc1ccc(NC(=O)Cn2c(=O)ccn(Cc3ccccc3)c2=O)cc1S(=O)(=O)N1CCOCC1	-0.8%	.	.	.	27.8	4.3%
C=CCn1c(=O)c2ccccc2n2c(SCc3nc(N)nc(Nc4ccccc4C)n3)nnc12	?	-2.4%	?	?	-24.2	?
CCSc1ncc(Cl)c(C(=O)Nc2ccc(S(=O)(=O)Nc3nccc(C)n3)cc2)n1	?	.	.	.	.	-28.3%
CCOc1ccc(/C=C2\SC(=S)N(CCCC(=O)NCCCN3CCOCC3)C2=O)cc1	?	0.891µM*	7.7%	0.398µM*	-89.4*	18.4µM*
CCCS(=O)(=O)NC(=O)C1(C)CCCN(C(=O)C(C)(C)Oc2ccc(Cl)cc2)C1 (stereo not drawn)	-13.2%	.	.	.	10.3	-3.4%

From PubChem BioAssay
